Source: PubChem BioAssay
TSG101-PTAP inh: qHTS Assay for Iinhibitors of HIV-1 Budding by Blocking the Interaction of PTAP/TSG101 | Tumor susceptibility gene 101 protein (Homo sapiens), Q99816 | Fluorescence polarization, FITC-PTAP peptide / Tsg101 binding | Potency, µM (doses to about 115 µM), most hits filed as inhibitors | 340,000 tested, under 10 active | AID 493005, 2010; active means well fitted inhibition curve with a large enough effect in the main read-out, with a control signal flat, not every such curve was filed as active; inconclusive means small, poorly fitted or top-dose-only effect, or effect the other way, or a change in a side signal; inactive means no such curve, though single readings can be large or run the other way
Target sequence (Q99816 whole entry, looked up): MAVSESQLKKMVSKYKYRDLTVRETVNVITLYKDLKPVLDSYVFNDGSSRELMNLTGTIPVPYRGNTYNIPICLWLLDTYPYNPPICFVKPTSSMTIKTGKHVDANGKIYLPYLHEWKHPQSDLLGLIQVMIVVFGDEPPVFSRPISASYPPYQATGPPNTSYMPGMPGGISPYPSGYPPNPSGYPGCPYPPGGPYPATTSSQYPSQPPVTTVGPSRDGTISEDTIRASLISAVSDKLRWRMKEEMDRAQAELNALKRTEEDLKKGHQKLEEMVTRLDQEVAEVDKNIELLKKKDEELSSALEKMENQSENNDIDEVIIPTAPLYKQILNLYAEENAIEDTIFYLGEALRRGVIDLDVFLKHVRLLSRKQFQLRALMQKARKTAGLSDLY
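Fluorescence polarization binding of Tsg101 binding domain (10 uM final) to FITC-labeled PTAP peptide (50 nM final) in HEPES pH 7.5 buffer with NaCl, Tween 20, EDTA, TCEP. Compounds added before peptide; binding 20 min at RT.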
S-ASM inh: Inhibitors of Secretory Acid Sphingomyelinase (S-ASM): qHTS | Sphingomyelin phosphodiesterase (Homo sapiens), P17405 | placental ASM, HMU-PC fluorogenic substrate, 60 min | Potency, µM (top dose mostly 57.5 µM), usual class: inhibitors | hit rate 0.006% among 340,000 | AID 504937, 2011
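Fluorescence read-out (Ex 386 nm, Em 447 nm) after stopping the reaction at pH 10. Enzyme: ASM from human placenta; substrate HMU-PC0, 9 uM final; 60 min, 37 °C. Compound preincubation 10 min, ambient temperature.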
TSHR antag: Antagonists of the Thyroid Stimulating Hormone Receptor: HTS campaign | activity change, negative = inhibition, % at 11.5 µM | TSHR-expressing cells, TSH-stimulated cAMP HTRF, 2 h; hits give low values | hit rate 0.2% among 330,000 | Thyrotropin receptor (Homo sapiens), P16473;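 active means activity change below a set negative limit, meaning inhibition stronger than a set level, cut at about -70% in these data; inconclusive means activity change between two set negative limits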
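Freshly harvested TSHR cells receive pin-tooled compound, then EC80 TSH at 4nM final. After 2 hours at 37 deg C, antibody in lysis buffer and cAMP-d2 are added; 30 minutes at ambient temperature precede the HTRF read.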
BRCA1 expr up: qHTS Assay to Identify Small Molecule Activators of BRCA1 Expression; hit rate 1.1% among 380,000; Potency, µM (series often up to 46.1 µM), usual class: activators; MCF7-BRCA1-FFLuc reporter, luminescence, 48 h; response scale: scaled: vehicle 0%, 10 µM genistein 100%; further: nearly all actives have a fitted effect of over 80% in size
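Luminescence from a BRCA1-driven firefly luciferase in MCF7 cells was the read-out, taken 15 min after substrate addition following 48 h compound exposure at 37 °C. Data were normalized to a 10 microM genistein control and DMSO vehicle.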
Apoferritin bind: qHTS Assay for Identification of Novel General Anesthetics. apoferritin/1-aminoanthracene competitive binding, fluorescence. AID 485281, 2010. Potency, µM (highest dose often 77.5 µM), actives largely listed as inhibitors. hit rate 0.074% among 350,000. Ferritin light chain (Equus caballus), P02791; further: nearly all actives have a fitted effect of over 20% in size
Target sequence (P02791 2-175 limits assumed): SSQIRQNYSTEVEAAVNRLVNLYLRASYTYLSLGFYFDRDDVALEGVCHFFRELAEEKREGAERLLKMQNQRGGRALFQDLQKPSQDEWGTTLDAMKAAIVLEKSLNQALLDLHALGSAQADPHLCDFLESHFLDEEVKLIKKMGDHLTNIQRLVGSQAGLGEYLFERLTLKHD
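In PBS, apoferritin at 10 uM is loaded with 1-AMA from a 50% saturated solution. After 10 min of compound exposure at ambient temperature, reduced 535 nm fluorescence indicates probe displacement.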
Hits are given with their value; n = inactive; u = inconclusive; x = no result given; [ ] = remark or other dose. Most compounds without a hit are left out; they make up all but 1.2% or so of the library. Unless noted, the call rests on the fitted dose curve; in most records, active means well fitted curve in the direction sought with a large enough effect; inconclusive means small, poorly fitted or top-dose-only effect, or another doubt; inactive means no such curve, though single readings can be large; an effect the other way counts as inactive or inconclusive.

SMILES	TSG101-PTAP inh	S-ASM inh	TSHR antag	BRCA1 expr up	Apoferritin bind
COc1ccc(C2=Nn3c(nnc3-c3ccc(OC)cc3OC)SC2)c(OC)c1	x	x	x	x	n
Nc1ccc2c(c1)C(=O)N(c1ccc3ccccc3c1)C2=O	x	x	x	11µM	x
Cc1ccc(Nc2cc(C)c3c(O)cccc3n2)cc1C	n	n	n	5.62µM	u
Cc1ccc(NC(=O)c2ccc(Nc3ccccc3F)nc2)cc1	n	n	n	8.9µM	n
O=C(O)/C=C/C(=O)Nc1ccc(C2(c3ccc(NC(=O)/C=C/C(=O)O)cc3)c3ccccc3-c3ccccc32)cc1	n	n	-86	n	n
COc1ccc(S(=O)(=O)N2CCN(C3CCCC(C)C3)CC2)cc1 (stereo not given)	n	n	n	n	n
O=C(NCCC1=CCCCC1)C(=O)NCC1OCCCN1S(=O)(=O)c1cc(F)ccc1F (stereo not given)	n	n	-96.4	n	n
CCOC(=O)c1cccc(OCC(O)CNCCOc2ccccc2F)c1 (stereo not given)	n	n	-106	n	n
CCNC(=S)NNC(=O)c1cc(-c2cccc(OCC)c2)nc2ccccc12	n	n	n	u	n
CC(C)=CCC/C(C)=C/CC/C(C)=C/CCC1(C)CCc2cc(O)ccc2O1 (stereo not given)	x	x	x	n	x
CCCCNC(=O)Cn1c(SCc2cccc(C)c2)nc2ccncc21	x	x	x	n	x
O=C(/C=C/c1ccc(Br)cc1)NCc1cccs1	n	n	n	n	n
O=S1(=O)C2CC3OC2(CC3c2ccc(F)cc2)CN1Cc1ccc(Cl)cc1 (stereo not given)	x	x	x	x	n
COc1ccc(CCNS(=O)(=O)CCNC(=O)c2ccccc2)cc1	n	x	n	n	x
Nc1nc(SCc2ccccc2)c2ncn(C3CCCO3)c2n1 (stereo not given)	n	n	x	8.91µM	x
COc1ccc(NC(=O)C2Cc3cccc(OC)c3O/C2=N\O)cc1 (stereo not given)	n	n	n	n	n
CSCC[C@H](N)C(=O)N[C@@H](C)C(=O)NCC(=O)N[C@@H](CCCN=C(N)N)C(=O)N[C@@H](CO)C(=O)NCC(=O)N[C@@H](CC(=O)O)C(=O)N[C@@H](CO)C(=O)N[C@@H](CC(=O)O)C(=O)N[C@@H](CCC(=O)O)C(=O)N[C@@H](CC(=O)O)C(=O)N[C@@H](CC(C)C)C(=O)N[C@@H](CC(C)C)C(=O)N[C@@H](CCCCN)C(=O)N[C@@H](C)C(=O)N[C@H](C(=O)O)C(C)C	x	x	x	x	n
CCCN1C(=O)/C(=C/c2nc3ccccc3c(=O)[nH]2)c2ccccc21	n	n	n	n	n
Cn1c2ccccc2c(=O)c2ccc(Cl)cc21	x	x	x	14µM	x
O=C(N/N=C/c1cccs1)c1[nH]ncc1Br	n	n	n	3.2µM	n
O=C(CCSc1ccccc1)NC1CCCCCC1	n	n	n	7.08µM	n
O=C(/C=C/Nc1ccccc1)c1ccc(Oc2ncccn2)cc1	n	n	n	3.5µM	n
Cc1cccc(OCCCn2c(=O)sc3ccccc32)c1	n	n	n	u	n
COc1ccc(C2=NOC(C(=O)NC(C)(C)C)C2)cc1 (stereo not given)	n	n	n	n	n
Cc1cc(N2CCOCC2)n2ncc(-c3ccccc3)c2n1	n	n	n	n	n
SMILES	TSG101-PTAP inh	S-ASM inh	TSHR antag	BRCA1 expr up	Apoferritin bind
O=C(O)c1cc(=O)c2cc(Cl)ccc2[nH]1	x	x	x	x	n
C[C@H]1O[C@@H](n2cc(F)c(=O)[nH]c2=O)[C@H](O)[C@H]1O	x	x	n	x	x
C=CCn1c(N)c(C(=O)Nc2ccccc2OC)sc1=S	n	n	n	n	n
O=C(OCC(=O)N1CCCC1)c1ccccc1O	n	n	n	20µM	n
CCCCC/C=C\C\C=C/C=C/C=C/[C@@H](SC[C@H](NC(=O)CC[C@H](N)C(=O)O)C(=O)NCC(=O)O)[C@@H](O)CCCC(=O)O	x	x	x	x	n
COCCn1c(C)cc(C(=O)COC(=O)Cc2n[nH]c(=O)c3ccccc23)c1C	n	n	n	8.9µM	x
O=C(c1ccc(Cl)cc1)c1coc2ccc(O)cc12	n	n	n	4µM	n
CC(C)S(=O)(=O)N1CCN(c2nc(-c3cccs3)nc3ccccc23)CC1	x	x	x	n	x
Nc1nc2ccccc2n1/N=C/c1ccc(Br)cc1	n	n	n	n	n
CSCC[C@H](N)C(=O)N[C@@H](CCC(=O)O)C(=O)N[C@H](C(=O)NCC(=O)N[C@@H](Cc1c[nH]c2ccccc12)C(=O)N[C@@H](Cc1ccc(O)cc1)C(=O)N[C@@H](CCCNC(=N)N)C(=O)N[C@@H](CO)C(=O)N1CCC[C@H]1C(=O)N[C@@H](Cc1ccccc1)C(=O)N[C@@H](CO)C(=O)N[C@@H](CCCNC(=N)N)C(=O)N[C@H](C(=O)N[C@H](C(=O)N[C@@H](Cc1cnc[nH]1)C(=O)N[C@@H](CC(C)C)C(=O)N[C@@H](Cc1ccc(O)cc1)C(=O)N[C@@H](CCCNC(=N)N)C(=O)N[C@@H](CC(N)=O)C(=O)NCC(=O)N[C@@H](CCCCN)C(=O)O)C(C)C)C(C)C)C(C)C	x	x	x	x	n
O=C1c2ccccc2S(=O)(=O)N1CC1CC(c2ccccc2)=NO1 (stereo not given)	n	n	n	11µM	u
CN(C)c1ccc(/C=C/c2ccnc3c([N+](=O)[O-])cccc23)cc1	x	x	x	n	x
C/C=C(\NNC(C)=O)c1ccc(O)cc1	x	x	x	n	x
Cn1cc(CNC(=O)c2ccc3nc(Cc4ccccc4F)oc3c2)cn1	n	n	n	n	n
CC[C@H](C)[C@H](NC(=O)[C@H](N)Cc1ccc(O)cc1)C(=O)N[C@@H](CC(N)=O)C(=O)N[C@@H](CC(C)C)C(=O)N[C@H](C(=O)N[C@@H](C(=O)N[C@@H](CCCN=C(N)N)C(=O)N[C@@H](CCC(N)=O)C(=O)N[C@@H](CCCN=C(N)N)C(=O)N[C@H](Cc1ccc(O)cc1)C(N)=O)[C@@H](C)O)[C@@H](C)CC	x	x	x	x	n
COC(=O)c1cc(-c2ccc(C)cc2)n[nH]1	n	n	n	10µM	n
CC[n+]1ccc(/C=C/c2ccc(N(C)C)cc2)c2ccccc21	n	u	-70.8	n	u
c1ccc(CCNc2nc3ccccc3s2)cc1	n	n	n	11µM	13µM
O=C(CSc1ccccn1)Nc1ccc2c(c1)OCCO2	n	n	n	11µM	n
CCN1/C(=C\C=C(C(C)=O)C(C)=O)Sc2ccccc21	u	n	n	n	u
Cc1cccc(NC(=O)c2nc[nH]c2C(=O)N[C@@H](C)C(=O)OC(C)(C)C)c1	n	n	n	n	18µM
CCc1ccc(NC(=O)CSc2ccc(-c3ccccn3)nn2)cc1	n	n	n	n	n
CCN(CC(=O)Nc1ccc2c(c1)OCCO2)C(=O)c1ccc(Cl)cc1Cl	n	n	n	1.8µM	x
Cc1ccc(/C=N/NC(=O)c2cccs2)s1	n	n	n	11µM	n
CC1(C)OC(=O)C2(Cc3ccc(Cl)cc3N3CCCC32)C(=O)O1 (stereo not given)	x	x	x	n	x
SMILES	TSG101-PTAP inh	S-ASM inh	TSHR antag	BRCA1 expr up	Apoferritin bind
COC(=O)N1N=C(c2ccccc2)CC1(O)C(F)(F)F (stereo not given)	n	n	n	11.2µM	n
CC(=O)C1CCCN(C(=O)c2ccc3oc(CCc4ccccc4)nc3c2)C1 (stereo not given)	n	n	n	n	n
CC(=O)Nc1ccc(/C=C/c2ccnc3ccccc23)cc1[N+](=O)[O-]	x	x	x	n	x
CCC1CN(C(=O)NCc2ccccc2)c2ccccc2O1 (stereo not given)	n	n	-72	n	n
CCN(CC)S(=O)(=O)c1ccc(NC(=O)CSc2nnc3c(n2)[nH]c2ccccc23)cc1	x	x	x	n	x
COCCNc1cnn(-c2ccccc2)c(=O)c1Cl	n	n	-122.2	n	n
CC(=O)c1cc(C#N)c(SCC(=O)OC(C)C)nc1C	n	n	n	n	n
CCOc1ccccc1-n1c(=S)sc2c(=O)n(-c3ccc(F)cc3)c(SCC(=O)O)nc21	n	n	-71	n	n
CCOc1ccc(Nc2oc(-c3ccc(Cl)cc3)nc2C#N)cc1	n	n	n	n	n
CC1=C/C(=N\OS(=O)(=O)c2ccccc2)C(C(C)C)=CC1=O	n	n	-84	n	n
CCC(=O)OCCNc1cc(Sc2nccn2C)c2nonc2c1[N+](=O)[O-]	n	n	-97	n	n
O=C(Nc1cccc(-c2ccc(N3CCOCC3)nn2)c1)c1ccccc1Cl	n	n	n	2.51µM	x
